SENP8 block-1 = inhibitors of human SENP8 protease; inhibition, % at 10 µM; 1.2% of 330,000 active; AID 2540; purified SENP8, Z-RLRGG-aminoluciferin cleavage, luminescence; Q96LD8; in the data active = inhibition above about 50%
Target sequence (Q96LD8 whole entry, looked up): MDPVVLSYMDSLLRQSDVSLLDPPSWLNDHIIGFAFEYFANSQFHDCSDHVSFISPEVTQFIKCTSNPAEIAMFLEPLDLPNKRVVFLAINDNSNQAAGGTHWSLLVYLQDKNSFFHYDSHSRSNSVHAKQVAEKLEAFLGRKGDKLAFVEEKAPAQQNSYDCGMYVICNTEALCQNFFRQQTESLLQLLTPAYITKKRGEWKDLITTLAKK
EBI2 antag = antagonists of human EBI2 receptor; 0.81% of 360,000 active; P32249; inhibition, % at 5 µM; EBI2 beta-arrestin recruitment, luminescence, 7a,25-OHC stimulated; AID 651636; in the data active = inhibition above about 38%;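 also: enzyme fragment complementation signal reports receptor beta-arrestin coupling in cells; 0% = agonist plus DMSO wells and 100% = wells without agonist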
SENP6 inh = inhibitors of human SENP6 protease; Q9GZR1; Recombinant SENP6 catalytic domain, aminoluciferin luminescence; inhibition, % at 10 µM; 1.8% of 330,000 active; AID 2599;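 active = inhibition above about 50% at the single tested dose, limit read from the data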;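 also: plate controls were DMSO wells with enzyme for no effect and DMSO wells lacking enzyme for full effect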
SENP7 block = blocks the human protease SENP7; Q9BQF6; recombinant SENP7, Z-RLRGG-aminoluciferin luminescence, 40 min; inhibition, % at 5 µM; 1.5% of 330,000 active; AID 434973;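 active = inhibition above about 50% at the single test dose, limit read from the data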;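 also: plate controls were DMSO with enzyme for no effect and no enzyme buffer wells for full effect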
Target sequence (Q9BQF6 706-1050 limits assumed): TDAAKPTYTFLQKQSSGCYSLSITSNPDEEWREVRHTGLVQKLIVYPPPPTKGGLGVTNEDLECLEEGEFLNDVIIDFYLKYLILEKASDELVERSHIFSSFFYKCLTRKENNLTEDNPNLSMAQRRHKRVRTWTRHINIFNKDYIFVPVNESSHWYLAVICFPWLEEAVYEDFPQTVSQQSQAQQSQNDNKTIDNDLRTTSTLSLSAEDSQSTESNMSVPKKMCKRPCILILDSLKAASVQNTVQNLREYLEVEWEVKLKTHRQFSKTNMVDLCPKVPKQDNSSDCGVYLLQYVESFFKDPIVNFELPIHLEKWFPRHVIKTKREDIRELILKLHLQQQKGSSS
AHR act = human AHR activation; AHR-responsive luciferase reporter cells, luminescence; 2.5% of 320,000 active; activation, % at 5 µM; AID 2796; in the data active = activation above about 47%;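 also: 0% = vehicle wells and 100% = reference agonist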
SENP8 block-2 = inhibitors of human SENP8 protease | Q96LD8 | recombinant SENP8, Nedd8 substrate fluorescence | inhibition, % at 20 µM | 0.64% of 360,000 active | AID 602440; in the data active = inhibition mostly above about 40%, no sharp cut-off; inactive = mostly below about 27%
Numbers without * were called inactive; nt = no result given. Sampled rows, rich in hits. Any-hit rate of the full collection: about 5%.

SMILES	SENP8 block-1	EBI2 antag	SENP6 inh	SENP7 block	AHR act	SENP8 block-2
COc1ccc(-c2oc3ccc(-c4ccc5c(c4)OCO5)cc3c2C#CC2(O)CCCCC2)cc1	-13.6	-1.3	-21.5	-20.4	6.6	-481.0
O=C(/C=C/c1ccccc1)c1ccccn1	3.1	-11.9	34.3	-6.1	-3.1	-39.4
Cc1ccc(NC(=O)c2cc(C)nc3ccccc23)cc1	2.8	1.2	13.2	5.9	67.5*	13.9
CCCN(CCC)CCCNC(=O)c1nn(-c2cccc(OC)c2)c(=O)c2ccccc12	1.3	12.8	5.2	1.0	0.7	8.2
CCN(CC)c1ccc(/C=C2\SC(=O)N(C(C)C)C2=O)o1	-7.5	56.5*	-9.5	-2.0	-1.0	22.1
CC(=O)Nc1ccc(N=Cc2c(O)c3ccccc3oc2=O)cc1	-35.2	-2.0	-27.0	-29.7	nt	-140.7
Cc1ccc2nc(SCC(=O)c3c(C)[nH]c4ccccc34)[nH]c2c1	-8.4	19.5	-5.9	-7.6	53.4*	-1.4
CCN(C[C@H]1N[C@@](CC)(C(=O)OC)[C@H]2C(=O)N(Cc3ccccc3)C(=O)[C@@H]12)C(=O)C1CCCCC1	6.6	-1.6	7.5	-1.2	0.1	11.3
O=[N+]([O-])c1cccc(/C=C/c2ccc3cccc(O)c3n2)c1	-9.5	7.0	13.2	21.8	6.9	28.0
Cc1nc(-c2ccncc2)sc1C(=O)Nc1ccc(Br)cc1	-7.2	11.7	-1.0	-1.5	62.0*	1.8
CCc1ccc(C(=O)COC(=O)c2cccs2)cc1	90.9*	-4.8	4.1	96.8*	-0.8	24.2
CN(C(=O)CSc1nc(-c2ccccc2)cn1N)C(c1ccccc1)c1ccccc1	2.2	36.3*	-4.2	10.6	4.5	24.9
Cc1ccc(-c2cc(-c3ccccc3)nc(NN)n2)cc1	-6.5	11.1	-9.3	0.2	66.4*	-288.2
O=C(NCc1ccccc1)c1csc(-c2cccnc2)n1	-3.4	6.4	2.7	7.2	66.6*	5.8
COc1ccc(/C=N/NC(=O)CCn2c3ccccc3c3ccccc32)cc1OC	-2.3	1.9	12.1	3.4	68.5*	1.2
C/C(=N\NC(=S)Nc1ccc(C(C)C)cc1)c1ccc2c(c1)OCO2	1.4	32.4	-27.0	-6.3	33.6	2.2
Cc1cc(C)cc(Nc2cc(C)nc3nc(C)nn23)c1	0.6	-16.0	-2.6	-1.8	51.1*	0.9
COc1ccc(CCN2CC(C(=O)NC3CCCCC3)CC2=O)cc1OC (stereo unspecified)	0.8	3.8	-17.9	-4.1	5.7	7.0
Cc1c(C(=O)NC(=S)NCC(C)C)oc2ccccc12	-19.9	10.0	13.5	15.4	5.9	10.9
Nc1ccc2nc(SCC(=O)c3ccccc3)sc2c1	7.1	-6.2	16.2	0.6	49.1*	-12.4
Cc1ccc(/C=C2\SC(N3CCCCC3)=NC2=O)cc1	-8.4	80.7*	21.0	-2.8	71.2*	2.9
CN(Cc1ccon1)Cc1cn[nH]c1-c1ccc(-c2ccccc2)cc1	-6.6	12.5	-3.0	-2.5	52.4*	19.1
O=C1C2C3C=CC(C3)C2C(=O)N1CNc1ccc(O)cc1 (stereo unspecified)	13.4	nt	72.1*	18.1	0.5	nt
CC(=O)[C@H]1[C@@H]2C(=O)N(c3cccc(Cl)c3)C(=O)[C@@H]2[C@H]2c3ccccc3C=CN21	27.0	2.2	52.8*	34.4	38.6	-198.5
COCCN1C(=O)C(C(=O)OC)CC2=C1CC(C)(C)CC2=O (stereo unspecified)	nt	-7.2	nt	nt	nt	9.6
SMILES	SENP8 block-1	EBI2 antag	SENP6 inh	SENP7 block	AHR act	SENP8 block-2
O=C(C[C@H]1C[C@H](C(=O)N2CCCCC2)[C@@]2(CCc3ccccc3)c3[nH]c4ccc(Cl)cc4c3CCN2C1=O)NCc1ccco1	nt	21.2	nt	14.3	nt	2.9
CC(=O)c1ccc(NC(=O)c2onc(C)c2Cl)cc1	3.2	0.2	7.1	-1.4	9.1	10.5
Clc1ccc(-c2cnc3ccccc3n2)cc1	84.8*	9.1	90.2*	91.7*	52.5*	-4.3
O=C(c1cc(-c2ccc(Cl)c(Cl)c2)on1)N1CCCCCC1	-18.1	1.2	13.8	28.2	1.9	18.3
CN(C)C(=O)COc1ccc2c(-c3ccccc3)cc(=O)oc2c1	3.6	1.6	-7.1	-5.6	nt	-32.1
COc1cccc2c1C(=O)c1c(O)c3c(c(O)c1C2=O)C[C@@](O)(C(=O)CO)C[C@@H]3O[C@H]1C[C@H](N)[C@H](O)[C@H](C)O1	9.4	-2.2	7.0	13.3	-4.3	26.3
CCn1c(=O)c(C(=O)Nc2ncccc2O)c(O)c2ccccc21	3.2	-7.9	-5.1	-5.8	9.9	-1.2
CCN(CC)CCn1c(=N)n(CC(=O)c2ccc(Br)s2)c2ccccc21	2.1	22.2	-9.5	2.4	70.0*	15.4
COc1cc(NC(=O)c2cccnc2)c(Cl)cc1NC(=O)c1ccccc1	9.3	7.1	-0.5	0.8	75.3*	1.5
COc1ccc(Nc2nc(-c3c[nH]c4ccccc34)cs2)cc1	6.6	8.9	28.9	1.9	75.9*	-75.0
Cc1sc2nc(SCC(=O)N3CCOCC3)[nH]c(=O)c2c1-c1ccccc1	-6.4	8.8	4.8	-7.4	48.6*	0.1
COc1cc2ncnc(NCCCN3CCOCC3)c2cc1OC	-11.3	-11.0	-7.1	-1.7	-0.4	-19.2
COc1ccc(OC)c(/C=C2\SC(N3CCCCC3)=NC2=O)c1	-8.8	0.2	-25.2	4.4	74.2*	-281.3
COc1ccc(C(=O)/C=C/c2cccs2)c(OC(=O)N2CCOCC2)c1	-5.4	-3.0	-1.4	0.0	6.5	11.6
CCCCOc1cccc(-c2cc(C(=O)NNC(=S)NCC)c3ccccc3n2)c1	-16.4	4.3	-1.6	-15.0	10.0	-95.6
CC(NC(=O)Nc1ccc([N+](=O)[O-])cc1)C(c1cccs1)N1CCCC1 (stereo unspecified)	-0.1	-9.2	1.4	3.1	-1.2	19.7
O=C(CSC1CC(=O)N(c2ccc(C(=O)O)cc2)C1=O)Nc1ccc(Cl)cc1 (stereo unspecified)	0.0	1.9	-15.7	-4.2	3.7	-10.1
O=C(O)c1c(-c2ccccc2)cnc2ccccc12	nt	-8.9	nt	nt	nt	23.1
COCCCNC(=S)Nc1cc2oc3ccccc3c2cc1OC	-8.1	6.5	-11.6	2.2	nt	-20.1
O=C(Nc1ccccc1)Nc1ccc2ccccc2c1	-12.5	1.1	-21.5	37.6	11.6	-5.8
O=c1[nH]cnc2onc(-c3ccc(F)cc3)c12	-9.9	-7.3	-8.8	-3.1	0.5	18.8
COc1ccc(Br)cc1/C=N/NC(=O)c1ccc(COc2ccc3c(c2)CCC3)o1	-1.8	-8.7	-3.4	-13.1	62.0*	-32.3
COCCNC(=O)C(c1ccc(F)cc1)N(C(=O)CCC(=O)Nc1ccccn1)C1CCCCC1 (stereo unspecified)	-2.3	2.7	-3.8	-2.5	0.8	11.1
CCc1ccc2[nH]c(=O)c(CN(Cc3ccc4c(c3)OCO4)Cc3nnnn3C3CCCC3)cc2c1	-12.6	-10.8	-7.7	-4.4	61.8*	-89.0
COc1ccc2[nH]cc(CCNC(=O)c3ccc4ccccc4n3)c2c1	3.7	16.7	1.7	-0.9	71.1*	-4.4
